Screens: PubChem BioAssay, University of Kansas High Throughput Screening Laboratory
The full list was thinned out, with hits kept by preference.
Pf apPOL inh – Pf-apPOL DNA polymerase inhibition; Recombinant Pf-apPOL, molecular beacon fluorescence, 1.5 h; inhibition, % at 10 µM; actives 0.25% (n = 210,000); AID 1794808
mHTT-CaM PPI inh – inhibitors of human mutant huntingtin-calmodulin interaction | P42858 | AlphaScreen His-mHTT/GST-CaM binding, luminescence | inhibition, % at 15 µM | AID 1671202 | actives 3.6% (n = 190,000)
A number is an active result; 0 = inactive; - = no result shown; ! = repeats disagree. Cut-off read from the data, not from the text of the source: active = inhibition above about 50%; inactive = the rest.

SMILES | Pf apPOL inh | mHTT-CaM PPI inh
O=C(NCC1CC1)C1CCN(c2ncccc2-c2nc(-c3cccc(Cl)c3)no2)CC1 | 0 | 0
CCN1C(=O)C(C)(C(=O)Nc2cc(C)ccc2C)Oc2cccnc21 (centres undefined) | 0 | 0
COCCNC(=O)C1(C)CCC(=O)N1CCc1c[nH]c2ccccc12 (centres undefined) | 0 | 0
COc1cc(C=C2C(=O)N(C)C(=O)N(C)C2=O)ccc1Oc1ccc([N+](=O)[O-])cn1 | 0 | 0
COc1ccc(C2CC(c3ccc(F)cc3)=NN2C(=O)CN2CCC(C)CC2)cc1 (centres undefined) | 0 | 0
O=C(O)c1ccccc1Nc1ccnc(N2CCOCC2)n1 | 0 | 0
CC(=O)N1CCN(c2cc(Oc3ccccc3)ncn2)CC1C (centres undefined) | 0 | 0
CCOc1ccc(N(C(C)C(=O)NC2CCCCC2)S(C)(=O)=O)cc1 (centres undefined) | 0 | 0
CCCCSCCCNC(=O)CN1C(=O)/C(=C/c2ccccc2F)Sc2ccccc21 | 0 | 0
COc1cccc(CNC(=O)c2ccc3c(c2)nc2n3CCCC2)c1OC | 0 | 0
CCC(=O)Nc1cccc(-c2nc3ccccc3o2)c1C | 0 | 0
CC(C)C(=O)N1CCc2ccc(NS(=O)(=O)Cc3ccc(Cl)cc3)cc2C1 | 93.7 | 0
O=C(Nc1ccccc1F)N1CCC2(CC1)Nc1ccccc1-n1cccc12 | 0 | 50
Cc1cccc(NCN2C(=O)S/C(=C\c3cccc(F)c3)C2=O)c1 | 0 | 0
N#CC1=C(S)NC(O)(c2ccccc2)C([n+]2ccc3ccccc3c2)C1c1ccncc1 (centres undefined) | 0 | 0
N#CC1=C(N)OC2=C(CC/C2=C\c2ccc(F)cc2)C1c1ccc(F)cc1 (centres undefined) | 0 | 77.0
Cn1nc(-c2nc(Cc3ccccc3)no2)c2c1CCN(C(=O)c1ccc(Cl)s1)C2 | 0 | 0
OC(COc1ccc(C23CC4CC(CC(C4)C2)C3)cc1)CN1CCCCC1 (centres undefined) | 0 | 100
O=C(Nc1ccc2c(N3CCOCC3)ncnc2c1)c1cccc(Cl)c1 | 0 | 88
Cc1cccc(NC(=O)Cc2nc(-c3ccccc3)n[nH]2)c1 | 0 | 0
CCNC(=O)C1CC(c2ccc(F)c(C)c2)CN(C(=O)c2ccccc2)C1 (centres undefined) | 0 | 93
O=C1CSC(c2cn(-c3ccccc3)nc2-c2cc3ccccc3oc2=O)N1CC1CCCO1 (centres undefined) | 0 | 58.0
Cc1cccc(NC(=O)N2CC3CCCN3c3ccccc32)c1 (centres undefined) | 0 | 74.1
Cc1ccc(-c2csc(Nc3ccccn3)n2)cc1C | 0 | 0
COc1ccc(C2/C=C\CN(C(=O)c3ccc(C)cc3)[C@@H](Cc3ccccc3)C(=O)N2Cc2ccc(F)cc2)cc1 (some centres undefined) | 0 | 0
SMILES | Pf apPOL inh | mHTT-CaM PPI inh
COc1cc(C(=O)Nc2nc(-c3ccc(Cl)cc3Cl)cs2)cc(OC)c1OC | 0 | 0
Cc1c(N=c2scc(-c3ccc(Cl)cc3)n2Cc2ccco2)c(=O)n(-c2ccccc2)n1C | 0 | 60
COc1ccc(-c2nnc(NC(=O)c3ccc(S(=O)(=O)N4CCCCCC4)cc3)o2)cc1 | 0 | 0
CCCCC(=O)Oc1cc(C)[nH]c(=O)c1[N+](=O)[O-] | 0 | 0
COc1cc(C)ccc1OCCCOc1ccc([N+](=O)[O-])cc1 | 0 | 0
O=C(NC1CC2CC1CN2C(=O)c1cccc(C(F)(F)F)c1)c1cccnc1 (centres undefined) | 0 | 0
O=C(Nc1ccccc1)N1CCc2c(nc3cc(-c4ccccc4Cl)[nH]n3c2=O)C1 | 0 | 0
Cc1ccc(-c2csc(=Nc3ccccc3)n2CCCO)cc1 | 0 | 53
Cc1ccc(C(=O)ON=C2C=CC(=NOC(=O)c3ccccc3Br)C=C2)cc1 | 0 | 0
CSc1nnc2c(n1)OC(c1cc3c(cc1Br)OCO3)Nc1ccccc1-2 (centres undefined) | 85 | 0
CCC(=O)Nc1cc(C(=O)NCc2cc(F)cc(F)c2)c2ccc(C)nc2c1 | 0 | 54.5
COC(=O)c1ccc(C=C2Oc3c(ccc(O)c3CN3CCCC3)C2=O)cc1 | 0 | 0
CCOC(CC(=O)NN)OCC | 0 | -
O=C(Nc1ccccc1)c1cccc(I)c1 | 0 | 0
CSc1nnc(-c2ccco2)c(-c2ccco2)n1 | 0 | 0
CCCn1c(C(=O)N(C)Cc2ccccc2)cc2sc(C)cc21 | 0 | 91
Cc1cccc(NC(c2ccc(Br)cc2)c2ccc3cccnc3c2O)n1 (centres undefined) | 0 | 97.0
CCNc1nc(NC(C)C)nc(OCCNS(=O)(=O)c2cc(C)ccc2C)n1 | 0 | 0
N#Cc1c(-c2ccco2)cc(-c2cccs2)[nH]c1=O | 83.1 | -
O=C(Cc1ccccc1F)N1CCCC(c2ccnc(Nc3ccccc3)n2)C1 (centres undefined) | 0 | 85.6
CCCN1CCCc2cc(N=Nc3ccc(C(F)(F)F)cc3)ccc21 | 0 | -
COc1cc(/C=C2/SC(=Nc3ccc(O)cc3)NC2=O)ccc1O | 0 | 0
CCOC(=O)CNC(=O)N1CCC2(CC1)Nc1ccccc1-n1cccc12 | 0 | 56
COCCn1cc2c3c(cccc31)CN(C(=O)Cc1cccc(F)c1)CC2 | 0 | 0
CCOc1ccc(/C=C2\C(=O)ON=C2C)cc1OC | 0 | 64.0
SMILES | Pf apPOL inh | mHTT-CaM PPI inh
CC1=C(C(=O)Nc2cc(C)ccn2)C(c2ccc(Cl)cc2)C2=C(CCCC2=O)N1 (centres undefined) | 0 | 0
CC1=C(c2ccc(Cl)cc2)NN=C(N=Cc2ccco2)S1 | 0 | 0
O=C(Nc1ccc(NC(=O)C2CCCC2)cc1)C1CCCC1 | 0 | 0
O=[N+]([O-])c1ccc(N2CCN(S(=O)(=O)c3ccc(Cl)s3)CC2)cc1 | 0 | 0
CCNC(=O)C1CC(c2ccccc2)CN(C(=O)c2ccccc2)C1 (centres undefined) | 0 | 0
O=C(c1cccs1)N1N=C(c2cccs2)CC1c1cc([N+](=O)[O-])ccc1O (centres undefined) | 0 | 0
COc1ccccc1/C=C1\C(=O)Nc2ccc(Br)cc21 | 0 | 0
CC1=NN(C(=O)c2ccc(Cl)cc2)C(O)(c2ccc(Cl)cc2)C1 (centres undefined) | 0 | 67
O=C1C(=O)N(Cc2ccccc2Cl)c2ccc(Br)cc21 | 0 | 86
N#CC1=C(O)NC(=O)C([n+]2ccccc2)C1c1ccccc1I (centres undefined) | 0 | 0
COc1ccc(/C=C2/C(=O)ON=C2C)cc1Cl | 0 | 0
COc1cccc(C2=CC(c3cccc(F)c3)n3nnnc3N2)c1 (centres undefined) | 0 | 0
Cc1ccc(NC(=O)C2CC(=O)N(c3ccccc3)C2)cc1 (centres undefined) | 0 | 0
O=C(Cc1ccsc1)N1CCc2nc3cc(-c4ccccc4Cl)[nH]n3c(=O)c2C1 | 0 | 0
Cn1nc(-c2nc(-c3cccc(F)c3)no2)c2c1CCN(C(=O)C1CCOC1)C2 (centres undefined) | 0 | 0
COc1ccc(CCN2CC(=O)N3CCCC(C4=CC(=O)C=CC4=O)=C3C2=O)cc1OC | 0 | 0
O=[N+]([O-])c1ccc(Nc2ccc(F)cc2)cc1 | 0 | -
Cc1ccccc1OCC(=O)O | 0 | 0
Cc1cc(Br)cc2c1NC(=O)C2(O)N1CCOCC1 (centres undefined) | 0 | 0
COc1cc(NC(=O)Cc2ccccc2)ccc1NC(=O)c1cc2ccccc2o1 | 0 | 0
Cc1n[nH]c(C)c1S(=O)(=O)N1CCc2c(c(-c3nc(-c4ccccc4)no3)nn2C)C1 | 0 | 53
